Measured values taken from the supplement of paper PMC10849652.
Targets with a hit are over-represented here; the source holds about 8,800 in all. About 0.5% of all pairs of compound and target were hits.

Columns and labels:
Assay in all cases: log2 fold change, soluble protein after heating vs DMSO (PISA); higher = thermal stabilisation; K562 lysate, 10 uM; active = over 0.2 and 3.5 SD of the protein, either way, in both replicates (recomputed)
erlotinib = compound: C#Cc1cccc(Nc2ncnc3cc(OCCOC)c(OCCOC)cc23)c1 [erlotinib]
How it was run: (§1)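 A 30 min treatment with 10 μM compound was applied to crude K562 extract at 1 mg/mL protein in PBS pH 7.4 with 1 mM MgCl2. Heating for 3 min spanned 48°C-58°C, after which aliquots were pooled, adjusted to 0.5% NP-40 at 4°C and spun at 21,000xg for 90 min. TMTpro 16plex LC-MS/MS of the supernatant, with channel sums equalised, gave values recorded as log-two fold change in thermal stability against solvent controls, from duplicates.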

[1] = compound: C1=CC(=CC=C1C2=NC3=C(N2)C=C(C=C3)C(=O)N)OC4=CC=C(C=C4)Cl
How it was run: as §1

[2] = compound: C1=CC2=NC=CN=C2C=C1/C=C/3\C(=O)NC(=O)S3
How it was run: as §1

[3] = compound: C1=CC=C(C=C1)C2=NC(=C(N2)C3=CC=NC=C3)C4=CC(=C(C=C4)Cl)O
How it was run: as §1

[4] = compound: C1CCN(C1)C(=O)NC2=CC=CC(=C2)NC3=NC=C(C(=N3)NCCC4=CN=CN4)Br
How it was run: as §1

[5] = compound: C1CN(CCC1(CC2=CC=C(C=C2)Cl)N)C3=NC=NC4=C3C=CN4
How it was run: as §1

IRAK-1-4 Inhibitor I = compound: C1COCCN1CCN2C3=CC=CC=C3N=C2NC(=O)C4=CC(=CC=C4)[N+](=O)[O-] [IRAK-1-4 Inhibitor I]
How it was run: as §1

[6] = compound: C/C(=N\NC(=O)C1=CC(=CC=C1)S(=O)(=O)N2CCOCC2)/C3=C(C=CC(=C3)Cl)O
How it was run: as §1

[7] = compound: C1=CC2=C(C=CC(=C2)/C=C\3/C(=O)NC(=NCC4=CC=CS4)S3)N=C1
How it was run: as §1

[8] = compound: C1=CC=C2C(=C1)C3=NNC4=CC=CC(=C43)C2=O
How it was run: as §1

Measured: log2 fold change

RNF17 (UniProt Q9BXT8)
Sequence of UniProt Q9BXT8 (Q9BXT8 whole entry, looked up): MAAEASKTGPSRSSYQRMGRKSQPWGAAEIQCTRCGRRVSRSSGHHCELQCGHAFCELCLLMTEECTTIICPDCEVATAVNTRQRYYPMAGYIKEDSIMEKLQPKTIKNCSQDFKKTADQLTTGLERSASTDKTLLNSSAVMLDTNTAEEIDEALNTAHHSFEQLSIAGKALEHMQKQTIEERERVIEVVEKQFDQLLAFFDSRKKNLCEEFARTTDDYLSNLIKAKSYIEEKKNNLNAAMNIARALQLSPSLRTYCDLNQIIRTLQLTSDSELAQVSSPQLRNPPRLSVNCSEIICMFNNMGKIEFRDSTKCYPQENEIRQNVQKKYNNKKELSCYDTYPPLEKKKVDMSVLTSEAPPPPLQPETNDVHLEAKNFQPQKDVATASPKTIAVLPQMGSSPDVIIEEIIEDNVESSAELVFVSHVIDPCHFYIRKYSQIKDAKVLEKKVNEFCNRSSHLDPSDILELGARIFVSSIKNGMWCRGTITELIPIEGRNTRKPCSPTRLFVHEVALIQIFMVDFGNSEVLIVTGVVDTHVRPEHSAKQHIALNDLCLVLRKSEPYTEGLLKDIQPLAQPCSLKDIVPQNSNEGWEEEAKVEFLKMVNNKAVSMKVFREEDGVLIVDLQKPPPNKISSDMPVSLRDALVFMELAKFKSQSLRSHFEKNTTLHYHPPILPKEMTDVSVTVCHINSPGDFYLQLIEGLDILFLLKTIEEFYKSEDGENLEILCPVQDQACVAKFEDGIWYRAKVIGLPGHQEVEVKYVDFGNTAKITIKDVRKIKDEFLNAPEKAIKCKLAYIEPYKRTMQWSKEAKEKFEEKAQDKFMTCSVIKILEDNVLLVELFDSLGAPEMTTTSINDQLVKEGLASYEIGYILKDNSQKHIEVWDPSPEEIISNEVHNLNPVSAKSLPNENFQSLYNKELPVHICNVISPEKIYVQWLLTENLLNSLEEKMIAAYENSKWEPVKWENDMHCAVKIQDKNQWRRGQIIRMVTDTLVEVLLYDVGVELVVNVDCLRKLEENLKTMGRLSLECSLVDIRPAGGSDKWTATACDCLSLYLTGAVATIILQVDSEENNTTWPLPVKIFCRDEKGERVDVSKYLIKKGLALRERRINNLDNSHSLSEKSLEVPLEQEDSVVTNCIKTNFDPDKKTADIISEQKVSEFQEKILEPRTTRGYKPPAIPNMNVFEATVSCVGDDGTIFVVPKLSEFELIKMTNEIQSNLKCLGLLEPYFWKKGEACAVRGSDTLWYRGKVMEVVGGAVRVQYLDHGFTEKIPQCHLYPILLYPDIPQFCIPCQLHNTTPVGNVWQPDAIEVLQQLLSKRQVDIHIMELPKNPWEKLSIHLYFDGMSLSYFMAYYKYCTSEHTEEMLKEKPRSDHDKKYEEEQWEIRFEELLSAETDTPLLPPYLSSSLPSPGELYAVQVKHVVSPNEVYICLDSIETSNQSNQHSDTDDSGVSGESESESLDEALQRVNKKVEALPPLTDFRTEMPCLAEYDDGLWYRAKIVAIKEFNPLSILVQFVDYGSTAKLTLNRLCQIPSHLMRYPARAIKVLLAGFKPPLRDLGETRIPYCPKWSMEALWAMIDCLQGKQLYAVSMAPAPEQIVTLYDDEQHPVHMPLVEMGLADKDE
inactive: erlotinib -0.055 | [1] 0.008 | [2] 0.553 | [3] 0.013 | [4] -0.025 | [5] 0.033 | IRAK-1-4 Inhibitor I 0.055

QSER1, A0A3B3IRW6
inactive: erlotinib -0.056 | [6] 0.025 | [1] 0.054 | [7] -0.057 | [3] -0.006 | [8] 0.059 | [4] 0.002 | [5] -0.046 | IRAK-1-4 Inhibitor I -0.014

RPS6KA3 (UniProt P51812)
Sequence of UniProt P51812 (P51812 whole entry, looked up): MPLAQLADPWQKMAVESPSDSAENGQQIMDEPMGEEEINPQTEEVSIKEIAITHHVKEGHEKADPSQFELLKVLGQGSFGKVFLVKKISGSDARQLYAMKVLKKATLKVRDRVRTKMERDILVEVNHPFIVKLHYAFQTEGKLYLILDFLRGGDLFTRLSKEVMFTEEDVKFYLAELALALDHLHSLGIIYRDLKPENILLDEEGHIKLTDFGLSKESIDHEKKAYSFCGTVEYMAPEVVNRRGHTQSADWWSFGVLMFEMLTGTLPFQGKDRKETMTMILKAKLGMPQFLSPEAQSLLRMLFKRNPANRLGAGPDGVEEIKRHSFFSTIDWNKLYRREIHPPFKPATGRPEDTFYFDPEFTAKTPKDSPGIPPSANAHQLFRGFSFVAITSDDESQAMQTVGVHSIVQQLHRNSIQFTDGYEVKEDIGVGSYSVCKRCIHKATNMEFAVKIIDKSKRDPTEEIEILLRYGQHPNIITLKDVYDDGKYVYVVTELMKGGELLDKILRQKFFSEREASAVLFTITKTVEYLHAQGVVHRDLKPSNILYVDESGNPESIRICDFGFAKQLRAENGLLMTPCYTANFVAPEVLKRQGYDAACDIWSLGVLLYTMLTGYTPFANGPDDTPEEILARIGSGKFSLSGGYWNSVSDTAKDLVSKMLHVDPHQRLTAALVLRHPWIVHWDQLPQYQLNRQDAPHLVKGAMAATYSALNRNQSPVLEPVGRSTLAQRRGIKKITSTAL
inactive: erlotinib -0.04 | [6] -0.003 | [1] 0.182 | [2] 0.004 | [3] 0.026 | [8] 0.328 | [4] 0.082 | [5] -0.043 | IRAK-1-4 Inhibitor I -0.019

RUFY2 isoform 1 (UniProt Q8WXA3)
Sequence of UniProt Q8WXA3 (Q8WXA3 whole entry, looked up): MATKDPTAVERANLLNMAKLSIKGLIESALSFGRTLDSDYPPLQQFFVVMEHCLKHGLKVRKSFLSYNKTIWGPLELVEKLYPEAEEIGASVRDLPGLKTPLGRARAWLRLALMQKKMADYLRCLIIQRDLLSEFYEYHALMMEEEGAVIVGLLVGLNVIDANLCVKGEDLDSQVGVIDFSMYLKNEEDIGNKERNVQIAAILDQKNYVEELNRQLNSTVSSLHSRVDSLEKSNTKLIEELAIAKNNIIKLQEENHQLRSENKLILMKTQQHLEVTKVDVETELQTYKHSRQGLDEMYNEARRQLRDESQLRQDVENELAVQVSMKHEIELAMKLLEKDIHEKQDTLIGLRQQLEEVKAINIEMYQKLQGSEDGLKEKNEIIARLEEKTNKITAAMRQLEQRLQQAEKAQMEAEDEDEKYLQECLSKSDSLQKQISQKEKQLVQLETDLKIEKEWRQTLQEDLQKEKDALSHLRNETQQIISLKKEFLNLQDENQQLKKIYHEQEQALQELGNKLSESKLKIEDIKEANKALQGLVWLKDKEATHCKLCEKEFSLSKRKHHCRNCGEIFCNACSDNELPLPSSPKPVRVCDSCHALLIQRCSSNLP
inactive: [6] -0.117 | [7] 0.02 | [2] 0.016 | [3] -0.099 | [8] 0 | [4] -0.01 | [5] 0.041 | IRAK-1-4 Inhibitor I 0.05

SELENOK (UniProt Q9Y6D0)
Sequence of UniProt Q9Y6D0 (Q9Y6D0 whole entry, looked up): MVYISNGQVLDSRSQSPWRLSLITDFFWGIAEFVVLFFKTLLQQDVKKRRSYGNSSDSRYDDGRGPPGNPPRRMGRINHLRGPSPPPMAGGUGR
inactive: [6] -0.075 | [7] 0.02 | [2] 0.089 | [8] 0.044

RNF170 (UniProt Q96K19)
Sequence of UniProt Q96K19 (Q96K19 whole entry, looked up): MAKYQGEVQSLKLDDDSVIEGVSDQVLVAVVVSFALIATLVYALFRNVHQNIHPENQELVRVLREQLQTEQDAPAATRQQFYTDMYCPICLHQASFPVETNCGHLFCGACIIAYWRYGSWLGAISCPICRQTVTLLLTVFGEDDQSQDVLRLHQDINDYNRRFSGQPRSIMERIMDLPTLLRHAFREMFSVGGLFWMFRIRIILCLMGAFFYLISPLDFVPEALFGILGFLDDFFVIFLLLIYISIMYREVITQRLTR
inactive: erlotinib 0.062 | [6] -0.018 | [1] -0.125 | [7] 0.136 | [2] 0.032 | [8] -0.577

RPS6KA5 (UniProt O75582)
Sequence of UniProt O75582 (O75582 whole entry, looked up): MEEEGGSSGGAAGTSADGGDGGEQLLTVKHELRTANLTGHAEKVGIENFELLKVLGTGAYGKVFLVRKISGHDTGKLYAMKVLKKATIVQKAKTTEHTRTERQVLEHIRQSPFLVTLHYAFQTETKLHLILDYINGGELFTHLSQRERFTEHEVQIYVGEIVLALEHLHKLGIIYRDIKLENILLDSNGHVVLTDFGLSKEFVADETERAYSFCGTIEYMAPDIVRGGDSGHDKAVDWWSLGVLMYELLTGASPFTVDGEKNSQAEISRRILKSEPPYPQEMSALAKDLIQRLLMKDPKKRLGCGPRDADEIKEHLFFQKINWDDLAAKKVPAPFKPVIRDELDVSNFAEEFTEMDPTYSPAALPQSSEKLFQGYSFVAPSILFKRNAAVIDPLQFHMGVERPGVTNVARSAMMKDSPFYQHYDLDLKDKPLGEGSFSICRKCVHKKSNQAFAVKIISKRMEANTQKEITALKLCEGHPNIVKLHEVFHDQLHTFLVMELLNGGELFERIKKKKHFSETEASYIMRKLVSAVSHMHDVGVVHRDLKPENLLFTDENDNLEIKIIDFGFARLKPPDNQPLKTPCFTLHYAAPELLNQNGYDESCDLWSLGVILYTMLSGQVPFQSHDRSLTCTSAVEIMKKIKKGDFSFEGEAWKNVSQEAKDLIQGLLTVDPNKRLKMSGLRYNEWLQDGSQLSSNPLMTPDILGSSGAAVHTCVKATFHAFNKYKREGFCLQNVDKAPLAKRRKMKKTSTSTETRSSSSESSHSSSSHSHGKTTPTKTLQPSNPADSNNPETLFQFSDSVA
inactive: erlotinib -0.036 | [6] -0.161 | [1] 0.2 | [7] 0.014 | [3] 0.023 | [8] 0.152 | [4] -0.02 | [5] -0.11 | IRAK-1-4 Inhibitor I 0.014

SEMA4G isoform 2 (UniProt Q9NTN9)
Sequence of UniProt Q9NTN9 (Q9NTN9 whole entry, looked up): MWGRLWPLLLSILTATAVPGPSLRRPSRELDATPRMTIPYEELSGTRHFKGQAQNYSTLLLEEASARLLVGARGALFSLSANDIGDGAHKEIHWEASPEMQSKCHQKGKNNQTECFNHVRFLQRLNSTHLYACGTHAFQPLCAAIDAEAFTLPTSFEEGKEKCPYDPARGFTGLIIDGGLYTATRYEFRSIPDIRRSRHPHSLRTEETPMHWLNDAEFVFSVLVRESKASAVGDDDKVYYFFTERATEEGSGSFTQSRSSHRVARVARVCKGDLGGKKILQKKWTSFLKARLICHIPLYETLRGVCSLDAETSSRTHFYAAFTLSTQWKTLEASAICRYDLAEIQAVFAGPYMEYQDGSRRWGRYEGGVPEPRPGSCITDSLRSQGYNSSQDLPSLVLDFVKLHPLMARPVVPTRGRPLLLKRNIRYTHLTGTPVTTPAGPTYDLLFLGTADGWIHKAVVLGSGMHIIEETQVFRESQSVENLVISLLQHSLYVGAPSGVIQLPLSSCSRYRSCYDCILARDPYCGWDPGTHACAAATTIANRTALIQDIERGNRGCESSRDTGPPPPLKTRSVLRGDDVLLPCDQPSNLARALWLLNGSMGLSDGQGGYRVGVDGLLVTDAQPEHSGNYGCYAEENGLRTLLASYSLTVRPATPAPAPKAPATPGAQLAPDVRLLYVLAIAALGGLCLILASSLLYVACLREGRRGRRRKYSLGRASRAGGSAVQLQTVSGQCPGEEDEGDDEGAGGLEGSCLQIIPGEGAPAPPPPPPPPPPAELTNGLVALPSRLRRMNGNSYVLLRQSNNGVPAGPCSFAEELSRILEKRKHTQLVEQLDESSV
inactive: erlotinib 0.005 | [6] -0.137 | [1] -0.063 | [7] 0.032 | [8] -0.011 | [4] 0.034 | [5] -0.112

ROBO2 isoform 3 (UniProt Q9HCK4)
inactive: erlotinib 0.042 | [1] -0.013 | [3] 0.008 | IRAK-1-4 Inhibitor I -0.062
